Test results published in PubChem BioAssay (NCATS).
Inconclusive results are not listed. Calls of active or inactive are those of the source. Unless noted, the call rests on the fitted dose curve; in most records, active means well fitted curve in the direction sought with a large enough effect; inconclusive means small, poorly fitted or top-dose-only effect, or another doubt; inactive means no such curve, though single readings can be large; an effect the other way counts as inactive or inconclusive.

Legend:
[1] = Cell Viability - NIH 3T3 (AID 541); settings: NIH 3T3 cell viability, qHTS; activity change, negative = cytotoxicity: at 92.2 µM (top of the series);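 further: plate controls were DMSO alone for no effect and tamoxifen positive control for full effect; nearly all actives have a fitted effect of over 25% in size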
Summary of the method: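 Mouse NIH 3T3 fibroblasts, 1000 cells/well, rested 5 hr at 37 °C, then exposed to compound for 40 hr at 37 °C in complete medium. Viability read as intracellular ATP by CellTiter-Glo luminescence; AC50 from Hill-equation fits of concentration-response data.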

[2] = Cell Viability - H-4-II-E (AID 543); further: on the % scale 0 is the no-effect control and ±100 the full control effect; nearly all actives have a fitted effect of over 35% in size
Summary of the method: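 Rat hepatoma H-4-II-E cells, 1500 per well, treated 40 h at 37 °C in complete medium. Cellular ATP read by CellTiter-Glo luminescence; AC50 from Hill fits of concentration-response.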

[3] = Cell Viability - SH-SY5Y (AID 544); settings: SH-SY5Y neuroblastoma cell viability; viability change, negative = cytotoxic: at 92.2 µM (top of the series);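 further: 0% = DMSO alone and -100% = 100 µM tamoxifen; nearly all actives have a fitted effect of over 55% in size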
Summary of the method: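 SH-SY5Y human neuroblastoma cells (1500/well) incubated 5 h, then compound-treated 40 h at 37 °C in complete medium. Viability read as intracellular ATP by CellTiter-Glo luminescence after 20 min; AC50 from Hill-equation fits of qHTS concentration-response.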

[4] = Cell Viability - LYMP2-001 (AID 921);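 further: 0% = DMSO only and full inhibition = tetraoctylammonium bromide control wells; nearly all actives have a fitted effect of over 70% in size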
Summary of the method: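 CellTiter-Glo luminescence (intracellular ATP) after 24 hr compound exposure at 37 C, 2500 lymphoblastoid cells/well in complete medium. AC50 fitted with standard Hill equation; tetraoctylammonium bromide positive control.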

[5] = Cell Viability - LYMP1-003 - Assay at 40 hr (AID 964); further: on the % scale 0 is the no-effect control and ±100 the full control effect; nearly all actives have a fitted effect of over 60% in size
Summary of the method: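 LYMP1-003 human lymphoblastoid cells, 2500/well, preincubated 5 h at 37 C, then treated with compound for 40 h at 37 C. Intracellular ATP read by CellTiter-Glo luminescence after 30 min at room temperature; AC50 from Hill-equation fits.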

[6] = Cell Viability - LYMP2-003 (AID 965);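 further: cells exposed to compounds for 24 h before reading; 0% = DMSO only and full effect = 92 µM tetraoctylammonium bromide; nearly all actives have a fitted effect of over 50% in size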
Summary of the method: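 CellTiter-Glo luminescence (cellular ATP) after 24 h compound exposure at 37 C in complete medium; 2500 cells/well, 5 h settling beforehand. Concentration-response fitted to standard Hill equation for AC50. Tetraoctylammonium bromide served as positive control.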

[7] = Cell Viability - LYMP2-015 (AID 971);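 further: 0% = DMSO only and full effect = 92 µM tetraoctylammonium bromide; nearly all actives have a fitted effect of over 55% in size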
Summary of the method: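 LYMP2-015 human lymphoblastoid cells (2500/well) in complete medium, compound-treated 24 h at 37 C; viability read as cellular ATP by CellTiter-Glo luminescence after 30 min at room temperature. AC50 from Hill-equation fits of qHTS concentration-response data.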

[8] = Cell Viability - LYMP2-017 (AID 972); further: on the % scale 0 is the no-effect control and ±100 the full control effect; nearly all actives have a fitted effect of over 55% in size
Summary of the method: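 LYMP2-017 human lymphoblastoid cells (2500/well) settled 5 hr at 37 C, then exposed to compound 24 hr at 37 C in complete medium. Viability taken as intracellular ATP by CellTiter-Glo luminescence after 30 min at RT; AC50 from Hill fits.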

[9] = Cell Viability - LYMP2-021 (AID 974);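 further: compound exposure lasts 24 hours at 37 °C; on the % scale 0 is the no-effect control and ±100 the full control effect; nearly all actives have a fitted effect of over 55% in size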
Summary of the method: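 Human lymphoblastoid LYMP2-021 cells, 2500/well in complete medium, treated 24 hours at 37 C. Intracellular ATP by CellTiter-Glo luminescence (30 min, RT); AC50 from Hill fits of concentration-response.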

[10] = Cell Viability - LYMP2-006 (AID 978); further: on the % scale 0 is the no-effect control and ±100 the full control effect; nearly all actives have a fitted effect of over 60% in size
Summary of the method: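 qHTS, 1536-well; 2500 cells/well, 5 hr 37 C; cpd 24 hr 37 C; CellTiter-Glo 30 min RT; luminescence. Tetraoctylammonium bromide pos. ctrl. AC50 via Hill eqn.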

[11] = Cell Viability - LYMP2-010 (AID 981)
Summary of the method: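 Human lymphoblastoid LYMP2-010 cells (2500/well) treated 24 h at 37 C in complete medium; viability read as intracellular ATP by CellTiter-Glo luminescence. AC50 from Hill fits of concentration-response data; tetraoctylammonium bromide positive control.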

[12] = Cell Viability - LYMP2-012 (AID 982)
[13] = Cell Viability - LYMP2-016 (AID 984)
Summary of the method: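 qHTS, 1536-well: 2500 LYMP2-016 cells/well, 5 hr 37 C, compound added, 24 hr 37 C, CellTiter-Glo 30 min RT, luminescence. Tetraoctylammonium bromide positive control. AC50 via Hill fit.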

[14] = Cell Viability - LYMP2-020 (AID 986)
Summary of the method: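 Human lymphoblastoid LYMP2-020 cells (2500/well) preincubated 5 h at 37 C, then treated 24 h at 37 C. Viability measured as intracellular ATP by CellTiter-Glo luminescence after 30 min at room temperature; AC50 from Hill fits.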

[15] = Cell Viability - LYMP1-002 - Assay at 40 hr (AID 994);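 further: 0% = DMSO only and full inhibition = 92 µM tetraoctylammonium bromide; nearly all actives have a fitted effect of over 60% in size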
Summary of the method: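 LYMP1-002 human lymphoblastoid cells (2500/well, complete medium) were treated with compounds for 40 hr at 37 C. Intracellular ATP was measured by CellTiter-Glo luminescence, and AC50 values came from Hill-equation fits of concentration-response data; tetraoctylammonium bromide was the positive control.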

[16] = target: Retinoic acid receptor RXR-alpha (Homo sapiens) (UniProt P19793); assay: qHTS assay for small molecule agonists of retinoid X receptor alpha signaling (AID 588544; calls by dose curve;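 further: 0% = DMSO basal wells and 100% = reference agonist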)
Sequence of Retinoic acid receptor RXR-alpha (Homo sapiens) (P19793 whole entry, looked up): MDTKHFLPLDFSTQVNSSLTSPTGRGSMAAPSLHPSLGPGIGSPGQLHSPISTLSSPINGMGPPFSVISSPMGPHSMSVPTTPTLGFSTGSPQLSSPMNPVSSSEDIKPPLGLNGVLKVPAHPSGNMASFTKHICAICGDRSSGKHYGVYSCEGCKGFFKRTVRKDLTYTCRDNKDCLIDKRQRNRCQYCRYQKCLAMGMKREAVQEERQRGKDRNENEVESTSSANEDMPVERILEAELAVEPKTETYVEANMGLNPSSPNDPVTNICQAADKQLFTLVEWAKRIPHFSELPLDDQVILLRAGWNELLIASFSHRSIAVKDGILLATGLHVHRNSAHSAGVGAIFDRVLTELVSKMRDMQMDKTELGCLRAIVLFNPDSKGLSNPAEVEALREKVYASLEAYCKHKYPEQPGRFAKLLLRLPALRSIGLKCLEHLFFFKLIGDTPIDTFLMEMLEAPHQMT

[17] = qHTS assay for small molecule activators of the human pregnane X receptor (PXR) signaling pathway (AID 720659; call rule not given here; further: 0% is about no effect)
[18] = qHTS assay for small molecule agonists of the antioxidant response element (ARE) signaling pathway measured by Nrf2-dependant transcriptional activity (AID 720636; active means well fitted curve in the direction sought with a large enough effect in the repeat runs; an effect the other way counts as inactive or inconclusive; further: % of control where 0% means no effect)
Summary of the method: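 Nrf2-dependent transcription read as ONE-Glo luciferase signal from ARE-luc HepG2 reporter cells after 16 hr compound treatment at 37 C, 5% CO2, in assay medium with 1% dialyzed FBS.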

[19] = target: Retinoic acid receptor RXR-alpha (Homo sapiens) (UniProt P19793); assay: qHTS assay for small molecule antagonists of retinoid X receptor alpha signaling (AID 588546; active means well fitted inhibition curve with a large enough effect in the signal ratio, with a control signal flat, not every such curve was filed as active; the % refers to the signal ratio;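 further: cells stimulated with 9-cis-retinoic acid as agonist; on the % scale 0 is the no-effect control and ±100 the full control effect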); settings: HEK293T RXRa-UAS-bla, beta-lactamase ratio, antagonist mode
Summary of the method: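 Beta-lactamase reporter inhibition, read as CCF4 fluorescence ratio (ex 405, em 460/530 nm) after 2 h at RT. HEK293T UAS-bla cells, 2500/well, were stimulated with 9-cis-RA at 500 or 100 nM final alongside test compound for 18 h at 37 C.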

[20] = Cell Viability - HepG2 (AID 433; calls by dose curve;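 further: potency means the concentration at half of the fitted maximal effect; potency for ATP loss meaning cytotoxicity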); settings: qHTS
Summary of the method: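 ATP luminescence (CellTiter-Glo) after 40 h compound exposure, 37 °C, HepG2, 1500 cells/well, complete medium. Normalized: DMSO = basal, 100 uM tamoxifen = 100% inhibition. AC50 via standard Hill equation.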

CCC[N+](=O)[O-]
inactive: Potency [1] | Potency [2] | Potency [3] | Potency [4] | Potency [5] | Potency [6] | Potency [7] | Potency [8] | Potency [9] | Potency [10] | Potency [11] | Potency [12] | Potency [13] | Potency [14] | Potency [15] | outcome [16] | outcome [17]

CC(C)(OOC(C)(C)c1ccccc1)c1ccccc1
inactive: Potency [1] | Potency [2] | Potency [4] | Potency [6] | Potency [7] | Potency [9] | Potency [10] | Potency [11] | Potency [12] | Potency [13] | Potency [14] | Potency [15] | outcome [16] | Potency [18]

O=[N+]([O-])CCO
inactive: Potency [1] | Potency [2] | Potency [4] | Potency [5] | Potency [6] | Potency [7] | Potency [8] | Potency [9] | Potency [10] | Potency [11] | Potency [12] | Potency [13] | Potency [14] | Potency [15] | outcome [16] | max response [19] -8.95% | Potency [18] | outcome [17]

Nc1ccc(Cl)c(Cl)c1
inactive: Potency [20] > 92 µM | Potency [1] | Potency [2] | Potency [3] | Potency [4] | Potency [5] | Potency [7] | Potency [10] | Potency [11] | Potency [13] | Potency [15] | outcome [16] | max response [19] -9.29% | Potency [18] | outcome [17]

c1ccc(N=NNc2ccccc2)cc1
inactive: Potency [2] | Potency [4] | Potency [5] | Potency [6] | Potency [7] | Potency [8] | Potency [9] | Potency [10] | Potency [11] | Potency [13] | Potency [14] | Potency [15] | max response [19] -17.2%

CCBr
inactive: Potency [20] > 92 µM | Potency [1] | Potency [2] | Potency [4] | Potency [5] | Potency [6] | Potency [7] | Potency [8] | Potency [10] | Potency [11] | Potency [12] | Potency [14] | Potency [15] | outcome [16] | max response [19] 2.77% | outcome [17]

CC(C)CON=O
inactive: Potency [20] > 92 µM | Potency [1] | Potency [2] | Potency [3] | Potency [4] | Potency [5] | Potency [6] | Potency [7] | Potency [8] | Potency [10] | Potency [11] | Potency [12] | Potency [15] | outcome [16] | max response [19] 8.37% | Potency [18] | outcome [17]

CCCCC(=O)Cl
inactive: Potency [20] > 92 µM | Potency [1] | Potency [2] | Potency [3] | Potency [7] | Potency [8] | Potency [9] | Potency [10] | Potency [11] | Potency [12] | Potency [13] | Potency [14] | outcome [17]

O=C(O)CCl
inactive: Potency [1] | Potency [3] | Potency [5] | Potency [6] | Potency [7] | Potency [8] | Potency [9] | Potency [10] | Potency [11] | Potency [12] | Potency [13] | Potency [14] | outcome [16] | max response [19] -2.41% | Potency [18] | outcome [17]
